Reference: PubChem BioAssay (NCATS)
Values joined by “and” are separate entries in the source; they are usually repeats but may differ in a detail not shown here. Equal values may be shown once. Records with an inconclusive call do not appear. A call without a number means that no potency is given here. Active and inactive are the calls of the source. Unless noted, calls come from the whole dose curve; as a rule, active = well fitted curve in the direction sought with a large enough effect; inconclusive = small, poorly fitted or top-dose-only effect, or another doubt; inactive = no such curve, though single readings can be large; an effect the other way counts as inactive or inconclusive.

Tests used:
[1] = Primary qHTS for small molecule stabilizers of the endoplasmic reticulum resident proteome: Secreted ER Calcium Modulated Protein (SERCaMP) assay (AID 1508630)
Summary of the method: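 The SH-SY5Y reporter protocol was run at 3 concentrations up to 38.3 uM (primary) or 11 concentrations (follow-up): 16 h compound, 100 nM thapsigargin for 4 h, then extracellular luciferase luminescence.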

Papain (Carica papaya) = Papain (Carica papaya) (UniProt P00784); assay: Primary qHTS assay for inhibitors of the protease papain (AID 1645873);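 note: papain turnover of Z-FR-AMC read as the AMC fluorescence gain over 10 min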
[2] = Cytotoxicity counterscreen for inhibitors of SARS-CoV-2 cell entry (AID 1645845; calls by dose curve; note: nearly all actives have a fitted effect of over 50% in size; note: potency is the fitted concentration of half-maximal effect)
Summary of the method: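 ATP-content luminescence (ATPLite 1step, 15 min RT) read after 48 h compound exposure of Expi293F cells stably expressing human ACE2; normalized to cells-only wells and media-only wells.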

[3] = Primary qHTS to identify inhibitors of SARS-CoV-2 cell entry (AID 1645846; calls by dose curve; note: nearly all actives have a fitted effect of over 45% in size; note: potency is the fitted concentration of half-maximal effect); details: activity change, negative = inhibition: at 57.1 µM (top of the series) unless noted
Summary of the method: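 Luminescence readout (Bright-Glo luciferase) 48 h after pseudoparticle addition. HEK293-ACE2 cells, 1500/well; compound pre-incubation 1 h; Normalized to spike PP and bald PP.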

[4] = Primary qHTS for inhibitors of nuclear receptor binding SET domain protein 2 (NSD2) in an RCH-ACV wild type WT cells (2C) (AID 1645877); note: nearly all actives have a fitted effect of over 70% in size; note: potency is the fitted concentration of half-maximal effect
[5] = Primary qHTS for inhibitors of nuclear receptor binding SET domain protein 2 (NSD2) in an isogenic RCH-ACV NSD2 p.E1099K mutant (9B) (AID 1645876); note: nearly all actives have a fitted effect of over 70% in size; note: potency is the fitted concentration of half-maximal effect
[6] = molecular target: Rap guanine nucleotide exchange factor 3 (Homo sapiens) (UniProt O95398); assay: Confirmatory qHTS for agonist of cAMP-regulated guanine nucleotide exchange factor 3 (EPAC1) (AID 1645881);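 note: EPAC1 catalysed release of BODIPY-GDP from Rap1B seen as fluorescence loss; nearly all actives have a fitted effect of over 75% in size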
[7] = molecular target: Rap guanine nucleotide exchange factor 4 (Homo sapiens) (UniProt Q8WZA2); assay: Confirmatory qHTS for agonist of cAMP-regulated guanine nucleotide exchange factor 4 (EPAC2) (AID 1645884);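 note: nucleotide exchange releases bodipy-GDP from Rap1 and this lowers its fluorescence; nearly all actives have a fitted effect of over 65% in size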
[8] = molecular target: Rap guanine nucleotide exchange factor 4 (Homo sapiens) (UniProt Q8WZA2); assay: Confirmatory qHTS for antagonist of cAMP-regulated guanine nucleotide exchange factor 4 (EPAC2) (AID 1645885); note: nearly all actives have a fitted effect of over 25% in size
[9] = molecular target: Cytochrome P450 2D6 (Homo sapiens) (UniProt P10635); assay: Cytochrome P450 family 2 subfamily D member 6 (CYP2D6) small molecule antagonists: luciferase biochemical (cell-free) qHTS assay (AID 1645840; active = well fitted curve in the direction sought with a large enough effect in the repeat runs; an effect the other way counts as inactive or inconclusive; note: nearly all actives have a fitted effect of over 55% in size; note: potency is the fitted concentration of half-maximal effect)
Summary of the method: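 P450-Glo CYP2D6 system: proluciferin substrate converted by enzyme to luciferin, read by luminescence proportional to activity. Enzyme-substrate mix with compound 10 min at room temperature, then NADPH regeneration 1 h before detection reagent.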

[10] = molecular target: Cytochrome P450 3A4 (Homo sapiens) (UniProt P08684); assay: Cytochrome P450 family 3 subfamily A member 4 (CYP3A4) small molecule antagonists: luciferase qHTS assay (AID 1645841; active = well fitted curve in the direction sought with a large enough effect in the repeat runs; an effect the other way counts as inactive or inconclusive; note: nearly all actives have a fitted effect of over 45% in size; note: potency is the fitted concentration of half-maximal effect)
Summary of the method: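 Luminescent CYP3A4 activity readout: compounds plus enzyme-substrate mix 10 min at room temperature, reaction started with NADPH regenerating system for 1 h, stopped with detection reagent, read after 20 min. Ketoconazole served as control.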

[11] = molecular target: N-terminal Xaa-Pro-Lys N-methyltransferase 1 (Homo sapiens) (UniProt Q9BV86); assay: Confirmatory qHTS for Inhibitors of N-terminal methyltransferase 1 (NTMT1): MTaseGlo Assay (AID 1645874); details: NTMT1 enzyme, MTase-Glo SAH luminescence; note: potency is the fitted concentration of half-maximal effect; nearly all actives have a fitted effect of over 65% in size
Summary of the method: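 Inhibition was derived from luminescence after SAH-to-ATP conversion, scaled between no-enzyme and DMSO wells, then fitted by 4-parameter Hill. Conditions: 125 nM NTMT1, 100 uM SAM, 1 uM SPKRIA, 30 min RT.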

[12] = A High-Content qHTS Against Drug Library for the Identification of Small Molecules that Inhibit DYT1 Early Onset Primary Dystonia-Associated Cell Pathology (AID 1645839; calls by dose curve)
Summary of the method: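 High-content imaging quantified EGFP-TorsinA mislocalization in HEK293-derived cells inducibly expressing DYT1 mutant torsinA, after 48 h exposure to compound given together with tetracycline induction. Cell count served as a toxicity channel alongside %pathology.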

[13] = molecular target: Cytochrome P450 2C9 (Homo sapiens) (UniProt P11712); assay: Cytochrome P450 family 2 subfamily C member 9 (CYP2C9) small molecule antagonists: luciferase biochemical (cell-free) qHTS assay (AID 1645842; active = well fitted curve in the direction sought with a large enough effect in the repeat runs; an effect the other way counts as inactive or inconclusive; note: potency is the fitted concentration of half-maximal effect; nearly all actives have a fitted effect of over 55% in size)
Summary of the method: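 P450-Glo CYP2C9 system: proluciferin substrate with enzyme in mix containing 0.4% BSA, 10 min at room temperature, then NADPH regeneration solution added and incubated 1 h at 37C. Detection reagent stopped reaction; luminescence read after 20 min as RLU.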

[14] = molecular target: Rap guanine nucleotide exchange factor 3 (Homo sapiens) (UniProt O95398); assay: Confirmatory qHTS for antagonist of cAMP-regulated guanine nucleotide exchange factor 3 (EPAC1) (AID 1645880); note: nearly all actives have a fitted effect of over 55% in size
Summary of the method: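 Released BODIPY-GDP fluoresces less than Rap1-bound BODIPY-GDP; the signal is followed at 480/540 nm at 5-min intervals over 30 min, after 5 min at room temperature. Reactions contain 100 nM EPAC1, 250 nM RAP1B-BODIPY-GDP and 50 uM GDP; results are normalized to ATA and DMSO.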

[15] = molecular target: Rap guanine nucleotide exchange factor 3 (Homo sapiens) (UniProt O95398); assay: Counterscreen qHTS for antagonist of cAMP-regulated guanine nucleotide exchange factor 3 (EPAC1) (AID 1645888)
Summary of the method: (§1)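 Rap1B-BODIPY-GDP 250 nM + GDP 50 uM; cpds 7-pt, final 9.74 nM–152 uM (activator mode) or from 7.32 nM upwards (inhibitor mode); RT; FI 480/540 nm at 5 and 30 min, then ± cAMP, reread.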

[16] = molecular target: Rap guanine nucleotide exchange factor 3 (Homo sapiens) (UniProt O95398); assay: Counterscreen qHTS for agonist of cAMP-regulated guanine nucleotide exchange factor 3 (EPAC1) (AID 1645889); note: nearly all actives have a fitted effect of over 40% in size
Summary of the method: as §1

Rap guanine nucleotide exchange factor 3 (Homo sapiens), sequence (O95398 whole entry, looked up): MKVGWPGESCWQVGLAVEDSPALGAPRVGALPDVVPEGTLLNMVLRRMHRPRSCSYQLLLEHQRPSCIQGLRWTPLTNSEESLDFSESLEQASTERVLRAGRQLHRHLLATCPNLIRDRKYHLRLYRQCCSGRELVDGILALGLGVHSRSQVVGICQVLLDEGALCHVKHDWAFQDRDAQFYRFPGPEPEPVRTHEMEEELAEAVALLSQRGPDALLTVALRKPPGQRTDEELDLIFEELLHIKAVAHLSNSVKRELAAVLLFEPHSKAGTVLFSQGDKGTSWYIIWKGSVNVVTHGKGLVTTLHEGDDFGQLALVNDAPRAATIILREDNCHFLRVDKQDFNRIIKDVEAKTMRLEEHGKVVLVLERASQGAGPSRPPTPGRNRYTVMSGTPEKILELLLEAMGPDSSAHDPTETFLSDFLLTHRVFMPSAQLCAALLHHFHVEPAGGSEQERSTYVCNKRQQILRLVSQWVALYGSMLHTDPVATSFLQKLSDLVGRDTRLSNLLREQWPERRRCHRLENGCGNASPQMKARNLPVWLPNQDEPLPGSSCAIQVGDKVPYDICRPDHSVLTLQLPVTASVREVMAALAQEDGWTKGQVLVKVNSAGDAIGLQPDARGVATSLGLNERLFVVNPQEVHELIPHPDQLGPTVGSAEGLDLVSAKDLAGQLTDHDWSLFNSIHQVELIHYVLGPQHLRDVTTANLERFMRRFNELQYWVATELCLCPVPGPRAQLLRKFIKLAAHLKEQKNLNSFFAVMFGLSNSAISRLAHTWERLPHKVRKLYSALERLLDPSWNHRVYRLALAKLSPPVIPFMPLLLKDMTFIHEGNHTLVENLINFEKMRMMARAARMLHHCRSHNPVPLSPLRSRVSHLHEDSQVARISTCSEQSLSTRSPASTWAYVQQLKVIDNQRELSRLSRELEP
Papain (Carica papaya), sequence (P00784 whole entry, looked up): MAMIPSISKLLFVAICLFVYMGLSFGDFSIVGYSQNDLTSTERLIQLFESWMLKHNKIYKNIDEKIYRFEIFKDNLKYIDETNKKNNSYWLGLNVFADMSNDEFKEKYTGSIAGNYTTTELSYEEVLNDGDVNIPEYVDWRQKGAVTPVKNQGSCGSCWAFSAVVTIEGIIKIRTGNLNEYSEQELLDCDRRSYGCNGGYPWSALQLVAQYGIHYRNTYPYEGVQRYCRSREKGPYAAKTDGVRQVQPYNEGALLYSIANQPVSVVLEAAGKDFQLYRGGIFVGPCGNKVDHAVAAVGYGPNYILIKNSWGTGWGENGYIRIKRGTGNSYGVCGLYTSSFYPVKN
Rap guanine nucleotide exchange factor 4 (Homo sapiens), sequence (Q8WZA2 whole entry, looked up): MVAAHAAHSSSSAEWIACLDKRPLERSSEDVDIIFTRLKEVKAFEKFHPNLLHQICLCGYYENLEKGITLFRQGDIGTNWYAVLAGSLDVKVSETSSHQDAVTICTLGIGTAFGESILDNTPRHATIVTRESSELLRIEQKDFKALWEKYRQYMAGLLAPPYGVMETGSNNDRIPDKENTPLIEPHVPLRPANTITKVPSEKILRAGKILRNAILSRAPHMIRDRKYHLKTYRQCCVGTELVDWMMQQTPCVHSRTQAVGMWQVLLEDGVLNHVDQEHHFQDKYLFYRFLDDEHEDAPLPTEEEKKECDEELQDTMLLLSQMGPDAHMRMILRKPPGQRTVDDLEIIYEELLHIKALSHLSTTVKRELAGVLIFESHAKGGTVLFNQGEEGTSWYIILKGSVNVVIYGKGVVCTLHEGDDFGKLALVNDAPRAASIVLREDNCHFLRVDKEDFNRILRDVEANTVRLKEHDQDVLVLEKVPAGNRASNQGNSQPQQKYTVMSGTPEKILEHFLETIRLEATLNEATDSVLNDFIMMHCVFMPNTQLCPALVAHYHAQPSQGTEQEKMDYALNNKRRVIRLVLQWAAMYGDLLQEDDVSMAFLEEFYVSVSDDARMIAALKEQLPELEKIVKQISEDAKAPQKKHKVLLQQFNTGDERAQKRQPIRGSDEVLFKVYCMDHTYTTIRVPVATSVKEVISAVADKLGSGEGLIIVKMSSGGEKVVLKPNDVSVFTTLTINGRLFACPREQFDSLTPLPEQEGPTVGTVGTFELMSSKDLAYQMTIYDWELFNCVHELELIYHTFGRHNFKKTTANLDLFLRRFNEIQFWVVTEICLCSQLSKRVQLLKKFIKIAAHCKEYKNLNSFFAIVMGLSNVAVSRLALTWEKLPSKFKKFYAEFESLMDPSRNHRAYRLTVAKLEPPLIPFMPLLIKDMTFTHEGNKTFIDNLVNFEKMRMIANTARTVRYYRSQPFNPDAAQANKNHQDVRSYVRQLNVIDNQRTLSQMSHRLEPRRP
Cytochrome P450 2C9 (Homo sapiens), sequence (P11712 whole entry, looked up): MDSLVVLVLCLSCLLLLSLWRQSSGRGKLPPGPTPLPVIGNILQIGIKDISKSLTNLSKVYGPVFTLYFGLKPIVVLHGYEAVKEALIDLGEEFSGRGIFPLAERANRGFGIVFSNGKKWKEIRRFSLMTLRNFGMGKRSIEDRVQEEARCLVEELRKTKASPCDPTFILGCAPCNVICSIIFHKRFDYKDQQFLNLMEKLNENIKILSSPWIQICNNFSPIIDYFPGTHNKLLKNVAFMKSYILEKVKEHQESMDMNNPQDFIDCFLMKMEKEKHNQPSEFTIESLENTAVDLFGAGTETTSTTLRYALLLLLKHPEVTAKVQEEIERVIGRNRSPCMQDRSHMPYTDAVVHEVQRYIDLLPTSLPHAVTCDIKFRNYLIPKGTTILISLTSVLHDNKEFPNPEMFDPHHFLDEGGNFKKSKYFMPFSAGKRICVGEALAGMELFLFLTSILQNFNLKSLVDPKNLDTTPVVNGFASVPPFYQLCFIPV
Cytochrome P450 3A4 (Homo sapiens), sequence (P08684 whole entry, looked up): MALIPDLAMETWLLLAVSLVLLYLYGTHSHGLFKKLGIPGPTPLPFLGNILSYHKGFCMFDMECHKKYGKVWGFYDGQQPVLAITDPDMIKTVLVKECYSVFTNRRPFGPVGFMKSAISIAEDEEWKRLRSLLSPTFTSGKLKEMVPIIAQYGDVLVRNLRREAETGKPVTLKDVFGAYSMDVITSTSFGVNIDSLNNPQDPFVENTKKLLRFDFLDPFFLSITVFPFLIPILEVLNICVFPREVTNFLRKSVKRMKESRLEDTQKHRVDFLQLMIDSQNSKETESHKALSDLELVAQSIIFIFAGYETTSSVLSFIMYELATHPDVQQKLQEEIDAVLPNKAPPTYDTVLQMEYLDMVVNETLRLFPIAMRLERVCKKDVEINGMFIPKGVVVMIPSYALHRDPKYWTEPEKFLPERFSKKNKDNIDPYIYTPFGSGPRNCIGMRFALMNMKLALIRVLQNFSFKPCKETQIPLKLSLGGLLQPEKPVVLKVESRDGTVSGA
Cytochrome P450 2D6 (Homo sapiens), sequence (P10635 whole entry, looked up): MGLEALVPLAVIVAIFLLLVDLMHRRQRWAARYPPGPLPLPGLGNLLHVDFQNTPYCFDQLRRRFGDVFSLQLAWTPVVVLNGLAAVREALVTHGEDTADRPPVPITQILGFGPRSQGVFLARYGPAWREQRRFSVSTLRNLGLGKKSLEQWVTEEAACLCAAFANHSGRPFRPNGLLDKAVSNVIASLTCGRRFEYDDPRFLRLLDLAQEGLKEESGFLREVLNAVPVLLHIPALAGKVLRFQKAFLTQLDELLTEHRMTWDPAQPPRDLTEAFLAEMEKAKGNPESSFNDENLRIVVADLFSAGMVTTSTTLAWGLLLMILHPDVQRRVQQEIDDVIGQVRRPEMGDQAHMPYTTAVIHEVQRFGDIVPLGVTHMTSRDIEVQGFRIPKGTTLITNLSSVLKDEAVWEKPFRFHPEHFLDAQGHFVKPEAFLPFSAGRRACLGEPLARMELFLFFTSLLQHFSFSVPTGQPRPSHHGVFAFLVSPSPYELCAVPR
N-terminal Xaa-Pro-Lys N-methyltransferase 1 (Homo sapiens), sequence (Q9BV86 whole entry, looked up): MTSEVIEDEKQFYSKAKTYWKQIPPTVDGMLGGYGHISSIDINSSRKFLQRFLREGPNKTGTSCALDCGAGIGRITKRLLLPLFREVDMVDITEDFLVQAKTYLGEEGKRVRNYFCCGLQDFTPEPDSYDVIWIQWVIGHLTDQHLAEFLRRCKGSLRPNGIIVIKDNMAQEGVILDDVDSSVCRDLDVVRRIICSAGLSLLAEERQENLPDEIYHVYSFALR

Compound: NCCc1c[nH]c2ccc(O)cc12
- Potency [1]: inactive
- Potency (Papain (Carica papaya)): inactive

Compound: CC(=O)Nc1ccc(OC[C@](C)(O)C(=O)Nc2ccc([N+](=O)[O-])c(C(F)(F)F)c2)cc1
- Potency [1]: inactive
- Potency [2]: inactive
- activity change, negative = inhibition [3]: 0.0964%
- Potency [4]: inactive

Compound: C[C@]12CC[C@H]3[C@@H](CCC4=CC(=O)CC[C@@]43C)[C@H]1CC[C@H]2OC(=O)CCC1CCCC1
- Potency [1]: inactive
- Potency [2]: inactive
- activity change, negative = inhibition [3]: -3.52%
- Potency [5]: inactive
- Potency [4]: inactive

Compound: CN(C)[C@@H]1C(=O)C(C(N)=O)=C(O)[C@@]2(O)C(=O)C3=C(O)c4c(O)cccc4[C@@](C)(O)[C@H]3[C@H](O)[C@@H]12
- Potency [1]: inactive
- Potency [2]: inactive
- Potency [4]: inactive
- outcome [6]: inactive
- outcome [7]: inactive
- Potency [8]: inactive

Compound: CC(C)[C@H]1C(=O)N[C@H](CO)Cc2c[nH]c3cccc(c23)N1C
- Potency [1]: inactive
- Potency [3]: inactive

Compound: CC(C)[C@]12O[C@H]1[C@@H]1O[C@]13[C@]1(O[C@H]1C[C@H]1C4=C(CC[C@@]13C)C(=O)OC4)[C@@H]2O
- Potency [1]: inactive
- activity change, negative = inhibition [3]: -93.7%
- Potency [5]: 18.3 nM (active) and 23.5 nM (active)
- Potency [4]: 12.9 nM (active) and 18.6 nM (active)

Compound: O=C(Oc1ccc([N+](=O)[O-])cc1)N1CCN(Cc2cccc(Oc3ccccc3)c2)CC1
- Potency [1]: inactive
- Potency [9]: 2.68 µM (active)
- Potency [5]: inactive
- Potency [4]: inactive

Compound: Cc1ccccc1-n1c(Cn2cnc3c(N)ncnc32)nc2cccc(C)c2c1=O
- Potency [1]: inactive
- Potency [2]: inactive
- Potency [3]: inactive

Compound: NC(CCP(=O)(O)O)C(=O)O (centres undefined)
- Potency [1]: inactive
- Potency (Papain (Carica papaya)): inactive

Compound: Clc1ccccc1C(c1ccccc1)(c1ccccc1)n1cccn1
- Potency [1]: inactive
- Potency [2]: inactive
- Potency [5]: inactive
- Potency [4]: inactive

Compound: O=C(N[C@H]1CN2CCC1CC2)c1ccc(Cl)cc1
- Potency [1]: inactive
- Potency [2]: inactive
- activity change, negative = inhibition [3]: 4.38%
- Potency (Papain (Carica papaya)): inactive
- Potency [5]: inactive
- Potency [4]: inactive

Compound: CCN1C[C@]2(OC(=O)c3ccccc3NC(C)=O)CC[C@H](OC)[C@@]34[C@H]5CC6[C@@H](OC)C[C@](O)(C(C[C@@H]23)[C@@H]14)[C@@]5(O)[C@@H]6OC
- Potency [1]: inactive
- Potency [2]: inactive
- activity change, negative = inhibition [3]: 1.38%
- Potency [5]: inactive
- Potency [4]: inactive

Compound: C[C@]12CC[C@@H]3[C@@H](CCC4=CC(=O)CC[C@@H]43)[C@@H]1CC[C@@H]2OC(=O)CCc1ccccc1
- Potency [1]: inactive
- Potency [2]: inactive
- activity change, negative = inhibition [3]: -12.2%
- Potency [5]: inactive
- Potency [4]: inactive

Compound: O=S(=O)(F)Cc1ccccc1
- Potency [1]: inactive
- Potency [2]: inactive
- activity change, negative = inhibition [3]: -1.91%
- Potency [5]: inactive
- Potency [4]: inactive

Compound: C[C@](O)(COc1ccc(C#N)cc1)C(=O)Nc1ccc(C#N)c(C(F)(F)F)c1
- Potency [1]: inactive
- Potency [2]: inactive
- activity change, negative = inhibition [3]: -12.9%
- Potency [5]: 20.9 µM (active)
- Potency [4]: 20.9 µM (active)

Compound: CC(=O)[O][Hg][c]1ccccc1
- Potency [10]: 7.76 µM (active)
- Potency [3]: 1.58 µM (active)
- Potency [11]: 1.07 µM (active)

Compound: CC(Cc1ccc(O)cc1)NCC(O)c1cc(O)cc(O)c1 (centres undefined)
- Potency [2]: inactive

Compound: CC[N+]1(CCOC(=O)C(O)(c2ccccc2)c2ccccc2)CCCCC1
- Potency [12]: inactive
- Potency [10]: inactive
- Potency [2]: inactive
- activity change, negative = inhibition [3]: -23.2%
- Potency [5]: inactive
- Potency [4]: inactive

Compound: c1ccc2c(-c3cnn4cc(-c5ccc(N6CCNCC6)cc5)cnc34)ccnc2c1
- Potency [2]: 7.08 µM (active)

Compound: C1Cc2[nH]nc(-c3nn[nH]n3)c2C1
- Potency [2]: inactive

Compound: COc1ccc(C(c2ccc(OC)cc2)C(Cl)(Cl)Cl)cc1
- Potency [9]: inactive
- Potency [13]: 1.49 µM (active)

Compound: CCCCOC(=O)c1ccccc1C(=O)OCc1ccccc1
- Potency [12]: inactive
- Potency [13]: 8.2 µM (active)
- outcome [14]: inactive
- outcome [6]: inactive
- activation [7]: 4.15% [at 17.1 µM] (inactive)
- outcome [15]: inactive
- outcome [16]: inactive

Compound: CC(C)C(=O)Nc1ncc(-c2cc(C(F)F)nn2-c2c(Cl)cccc2Cl)s1
- Potency [2]: inactive
